Compound activity as filed in PubChem BioAssay.
CDC25B-CDK2 inh: human CDC25B-CDK2/CyclinA binding inhibition. 94,000 tested, 0.72% active. P30305+P24941. AID 1259370. z-score (concentration not given with the values). HTRF CDC25B-CDK2/CyclinA binding, anti-His/anti-Flag; hits give high values; in the data active = z-score above about 3.2
TAR Tat displ: HIV-1 TAR-Tat binding disruption. HIV-1 TAR RNA, Tat peptide displacement FRET; hits give high values. z-score (no concentration beside the values). 100,000 tested, 0.6% active. AID 1259389; active = z-score of 3 or more in at least 2 runs
Starred values were filed as active, the others as inactive; · = no result shown. A selection: hits, their analogues and other compounds. The true share with any hit is near 0.9%.

SMILES	CDC25B-CDK2 inh	TAR Tat displ
NC(C(=O)O)C1CCCCC1 (stereo not given)	-0.39	·
CC(C)C(=O)N(Cc1ccco1)S(=O)(=O)c1cccc2cccnc12	-0.33	0.32
CCCN1CCN(c2cc(NCCCC(=O)O)c3c4c(onc24)-c2ccccc2C3=O)CC1	-2	-5.8
COC(=O)c1c(N)n(-c2ccc(OC)c(OC)c2)c2nc3ccccc3nc12	10*	1.2
N=C1C(c2nc3ccccc3[nH]2)=C(O)CN1c1ccc(F)cc1	-1.5	0.18
NC(=O)c1cccc2c1NC(C(=O)O)C1CC=CC21 (stereo not given)	0.33	27*
CCc1nn2c(=O)cc(CSc3ccc(OC)cc3)nc2s1	-1.4	2.1
CC1CCC(NC(=O)c2cc3c(s2)-c2ccc(Cl)cc2S(=O)(=O)C3)CC1 (stereo not given)	-2.8	2.1
Nc1cc(=O)[nH]c(SCC(=O)c2ccc(O)c(O)c2)n1	4.8	·
Nc1nc2c(s1)c(=O)[nH]c(=O)n2-c1ccccc1	0.38	1.2
CCOCCCNC(=O)C1CCN(S(=O)(=O)N2CCCC2)CC1	·	1.4
Cn1c(=O)c2c(nc(CN3CCN(Cc4ccccc4)CC3)n2CCN2CCOCC2)n(C)c1=O	-1.6	-1.6
O=C(Cc1csc2ccccc12)Nc1ccc(F)cc1	-4.6	·
O=C(Cn1ncc2c1-c1ccccc1OC2)NCCCN1CCc2ccccc2C1	-0.06	1.6
CCC(C(=O)Nc1cccc(Cl)c1)n1nc(C)c2sc3ccccc3c2c1=O (stereo not given)	0.04	13*
COc1ccc(C2CC(=O)N3CN(c4ccc(C)c(C)c4)CSC3=C2C#N)c(OC)c1 (stereo not given)	3.7*	-1.4
CNC(=O)CCc1nc2sc3c(c2c(=O)[nH]1)CCCCC3	·	0.79
CCCN1CCN(c2cc(NCCCOCC)c3c4c(onc24)-c2ccccc2C3=O)CC1	1.9	6.3*
CC(C)CN(CC(C)C)S(=O)(=O)c1ccc2c(c1)oc(=O)n2C	-1.4	·
CC1(C)OC(=O)C(=CNc2ccc(F)c(Cl)c2)C(=O)O1	-1.6	·
C=CCOC(=O)C1=C(C)Nc2nc(SCC=C)[nH]c(=O)c2C1c1ccc(F)cc1 (stereo not given)	-1.7	1.3
Cc1ccc(C(=O)c2cnc3cc4c(cc3c2N2CCC(C(N)=O)CC2)OCO4)cc1C	2.7	17*
CSc1sc(C(=O)NC(=O)Nc2ccc(Cl)cc2)c2c1-c1nocc1CC2	13*	·
COC(=O)c1[nH]c2sc3c(c2c1NC(C)=O)CCCC3	4.7	-0.25
CC1(C)CC(=O)C2=C(C1)Nc1ccccc1NC2c1ccccc1F (stereo not given)	-1	-14
SMILES	CDC25B-CDK2 inh	TAR Tat displ
N#CC1=C2SCN(c3ccc(F)cc3)CN2C(=O)CC1c1c(F)cccc1Cl (stereo not given)	1.2	-0.67
COc1ccc(CC(=O)NN)cc1OC	-1.6	·
COC(=O)c1ccc([C@@H]2Nc3ccc(C(=O)O)cc3[C@@H]3C=CC[C@@H]32)cc1	0.2	7.4*
O=C(CCCN1CCSc2ccccc21)Nc1nc2ccccc2s1	·	-0.18
NC(=O)C1CCN(C(=O)CCc2nc3sc4c(c3c(=O)[nH]2)CCCCC4)CC1	·	19*
O=C(O)c1sccc1S(=O)(=O)Nc1ccccc1N1CCOCC1	19*	·
COC(=O)C1=C(C(=O)OC)SC(=C2C(=S)C(C)(C)Nc3cc(C)ccc32)S1	13*	1.5
COc1cccc(C2CC(=O)N3CN(c4ccccc4)CSC3=C2C#N)c1OC (stereo not given)	3.5*	1.7
CCOc1ccc(Nc2ncnc3sc(C(=O)O)c(C)c23)cc1	·	4.7*
CN(C)CCCNc1cc(N2CCCC2)c2noc3c2c1C(=O)c1ccccc1-3	1.9	8.8*
CN1CCN(c2cc(NCC(=O)O)c3c4c(onc24)-c2ccccc2C3=O)CC1	3.9*	0.58
Cc1nnc(N2C(=O)C(O)=C(C(=O)c3ccco3)C2c2ccc(Br)cc2)s1 (stereo not given)	-3.2	·
COc1ccc(/C(O)=C2\C(=O)C(=O)N(CCN3CCNCC3)C2c2ccc(OC)cc2)cc1 (stereo not given)	-0.94	0.66
O=C(C1CCCN(S(=O)(=O)N2CCCCC2)C1)N1CCN(c2ccccc2)CC1 (stereo not given)	·	15*
COc1ccc(Cl)cc1-c1noc(COc2ccccc2)n1	-6.7	-2.2
Cc1ccc(C)n1-c1cc(C(=O)O)ccc1Cl	1.5	·
CO/N=C(/C(=O)N[C@@H]1C(=O)N2C(C(=O)O)=C(COC(C)=O)CS[C@H]12)c1csc(N)n1	·	1.4
O=C(NC1CCCCC1)c1c(O)c2cccc3c2n(c1=O)CCC3	·	0.37
CC(=O)c1c(C)nn(-c2ccccc2)c1-c1ccccc1[N+](=O)[O-]	-0.98	·
COc1cc2[nH]c3c(=O)n(CCN4CCCCC4C)cnc3c2cc1OC (stereo not given)	-1.1	6.4*
Cn1c(=O)n(Cc2ccccc2Cl)c(=O)c2c1nc1n2CCN1Cc1ccco1	-1.8	·
CCOC(=O)c1c(C)[nH]c(C)c1S(=O)(=O)N(CCc1ccncc1)CC1CCCO1 (stereo not given)	·	0.51
CCCCNC(=O)c1cc2c(=O)n3ccccc3nc2n1C	·	5*
N/C(=N\O)c1c(-c2ccccc2)cc(-c2ccc(F)cc2)[nH]c1=O	11*	·
O=C1c2ccccc2-c2onc3c(N4CCN(c5ccc(F)cc5)CC4)cc(NCCO)c1c23	6.3	2.4
SMILES	CDC25B-CDK2 inh	TAR Tat displ
CCOc1ccc(C2C3=C(CCCC3=O)NC3=C2C(=O)c2ccccc23)cc1 (stereo not given)	-2.1	-0.77
Cc1nn(-c2nc3ccccc3s2)c2c1C(c1ccc(Br)cc1)CC(=O)N2 (stereo not given)	-2.7	-1.4
CN(C(=O)NCc1noc2ccccc12)c1ccccc1F	·	-0.3
CC(C)CCNC(=O)c1ccc2c(=O)[nH]c3c(C(=O)NC(C)C)sc(=S)n3c2c1	·	2.2
Cc1cc(C)c2[nH]c(CSc3ncn[nH]3)cc(=O)c2c1	·	-0.82
Cn1cc(S(=O)(=O)c2ccccc2)c(=O)c2cc(Cl)ccc21	-2	2.4
CC(=O)Oc1ccc2ccccc2c1-c1c(OC(C)=O)ccc2ccccc12	-2	-0.52
CC1CCC(NC(=O)C2(C)Cn3c(cc4occc43)C(=O)N2C2CCCCC2)CC1 (stereo not given)	·	5.4*
CC1(C(=O)NC2CCCCC2)Cn2c(cc3occc32)C(=O)N1Cc1cccs1 (stereo not given)	·	1.4
CC(C)CNS(=O)(=O)c1cc2c3c(c1)CC(=O)N3CCC2	·	1.2
O=C(O)c1cc(-c2ccc(O)c(O)c2)nc2n[nH]c(-c3ccccc3)c12	-0.65	19*
COC(=O)C1=C(OC(=O)CN2C(=O)CCC2=O)c2ccccc2S(=O)(=O)N1C(C)C	6.3*	0.12
CC(c1ccccc1)N1CSC2=C(C#N)C(c3cccs3)CC(=O)N2C1 (stereo not given)	4.4*	9.8*
CN(C(=O)c1nn(C)c2c1CS(=O)(=O)c1ccccc1-2)c1cccc(Cl)c1	-2.6	0.94
CC(=O)Nc1ccc2nc3c(=O)[nH]c(=O)[nH]c3nc2c1	8*	1.8
N=C1C(c2nc3ccccc3c(=O)[nH]2)=C(O)CN1c1ccc(Cl)cc1	-0.69	2
CCCN1CCN(c2cc(NCCO)c3c4c(onc24)-c2ccccc2C3=O)CC1	-3.6	2.9
CC(C)CCNC(=O)c1ccc2c(=O)[nH]c3c(C(=O)NC4CCCC4)sc(=S)n3c2c1	·	8*
CC(C)c1nnc(N2C(=O)c3oc4ccccc4c(=O)c3C2c2ccc(F)cc2)s1 (stereo not given)	-0.63	1.3
